Calls of active or inactive are those of the source.
Columns and labels:
[1] = system: Plasmodium falciparum Sir2 (PF13_0152, Sir2A); test: Plasmodium falciparum Sir2A binding compounds – biochemical, small-molecule microarray, 635 nm fluorescence, primary screen (AID 1098); conditions: fluorescence 635 nm, higher = more signal;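 note: score merges spot fluorescence intensity with its signal-to-noise ratio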
[2] = probe aDKK1 binding to arrayed compounds – biochemical, biotinylated probe, 635/667 nm fluorescence, primary screen (AID 1099); conditions: small-molecule microarray, higher = more signal;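 note: score merges 667nm spot fluorescence with signal to noise across triplicate slides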
[3] = probe aCHRDL2 binding to arrayed compounds – biochemical, biotinylated probe, 635/667 nm fluorescence, primary screen (AID 1100); conditions: small-molecule microarray, higher = more signal
[4] = change in splice reporter luminescence, either direction, cell-based, HEK293, spliceosome inhibition project, primary screen (AID 1101); conditions: HEK293 splicing luciferase reporter, 24 h, higher = more signal, called active from +8 up or from −8 down;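 note: HEK293 cells carrying a splicing-competent luciferase reporter gene; test concentration not given here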
[5] = molecular target: Fibroblast growth factor 10 (Homo sapiens) (UniProt O15520); test: compounds binding fibroblast growth factor 10 – biochemical, small-molecule microarray, 635 nm fluorescence, primary screen (AID 1102); conditions: FGF10 binding, fluorescence 635 nm, higher = more signal
Fibroblast growth factor 10 (Homo sapiens), sequence (O15520 whole entry, looked up): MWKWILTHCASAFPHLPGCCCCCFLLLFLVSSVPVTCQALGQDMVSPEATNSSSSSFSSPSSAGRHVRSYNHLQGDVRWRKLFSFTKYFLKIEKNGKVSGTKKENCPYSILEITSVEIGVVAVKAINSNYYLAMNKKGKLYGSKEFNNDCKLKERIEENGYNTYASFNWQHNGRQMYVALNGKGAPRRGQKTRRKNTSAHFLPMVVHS

[6] = system: glycogen synthase kinase-3 (GSK3A per assay name; protocol says GSK3B); test: compounds binding glycogen synthase kinase-3 – biochemical, small-molecule microarray, 635 nm fluorescence, GSK3A, primary screen (AID 1103); conditions: fluorescence 635 nm, higher = more signal; note: the record names both GSK3A and GSK3B
[7] = molecular target: Epidermal growth factor receptor (Homo sapiens) (UniProt P00533); test: compounds binding epidermal growth factor receptor – biochemical, small-molecule microarray, 635 nm fluorescence, primary screen (AID 1104); conditions: EGFR binding, higher = more signal;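 note: score merges 667 nm emission intensity with spot signal to noise over triplicate slides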
Epidermal growth factor receptor (Homo sapiens), sequence (P00533 whole entry, looked up): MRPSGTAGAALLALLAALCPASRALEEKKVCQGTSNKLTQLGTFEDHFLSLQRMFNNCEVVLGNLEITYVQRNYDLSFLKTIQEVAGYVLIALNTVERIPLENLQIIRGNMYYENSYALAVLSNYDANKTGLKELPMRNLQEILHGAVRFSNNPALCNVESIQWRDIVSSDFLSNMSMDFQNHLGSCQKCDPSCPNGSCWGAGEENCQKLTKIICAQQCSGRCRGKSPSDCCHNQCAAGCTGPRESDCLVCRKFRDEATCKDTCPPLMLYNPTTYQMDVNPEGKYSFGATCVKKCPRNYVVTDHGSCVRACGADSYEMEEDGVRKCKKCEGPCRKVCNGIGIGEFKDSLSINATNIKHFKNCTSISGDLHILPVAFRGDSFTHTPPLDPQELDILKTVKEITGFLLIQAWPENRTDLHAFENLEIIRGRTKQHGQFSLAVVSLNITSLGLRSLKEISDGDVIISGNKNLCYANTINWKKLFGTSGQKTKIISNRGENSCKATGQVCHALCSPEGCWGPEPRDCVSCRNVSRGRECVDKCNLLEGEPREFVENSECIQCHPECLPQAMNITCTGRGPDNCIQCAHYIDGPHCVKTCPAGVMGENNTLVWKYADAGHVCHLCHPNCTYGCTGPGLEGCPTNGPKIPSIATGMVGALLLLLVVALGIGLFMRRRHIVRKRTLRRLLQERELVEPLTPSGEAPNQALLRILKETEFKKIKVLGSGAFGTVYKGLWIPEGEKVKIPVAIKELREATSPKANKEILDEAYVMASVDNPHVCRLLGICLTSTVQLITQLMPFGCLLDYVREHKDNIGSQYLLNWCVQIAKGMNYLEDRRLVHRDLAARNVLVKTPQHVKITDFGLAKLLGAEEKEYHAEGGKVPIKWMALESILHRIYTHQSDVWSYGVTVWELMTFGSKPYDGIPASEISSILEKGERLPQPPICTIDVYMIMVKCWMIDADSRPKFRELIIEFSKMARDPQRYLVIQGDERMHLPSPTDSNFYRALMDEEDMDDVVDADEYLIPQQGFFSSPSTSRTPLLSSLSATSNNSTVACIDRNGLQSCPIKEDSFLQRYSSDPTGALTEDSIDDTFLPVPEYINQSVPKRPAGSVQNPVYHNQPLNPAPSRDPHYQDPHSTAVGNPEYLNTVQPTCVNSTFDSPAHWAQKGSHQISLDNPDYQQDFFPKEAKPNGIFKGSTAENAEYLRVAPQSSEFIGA

[8] = molecular target: Follistatin-related protein 3 (Homo sapiens) (UniProt O95633); test: compounds binding follistatin-related protein 3 – biochemical, small-molecule microarray, 635 nm fluorescence, primary screen (AID 1105); conditions: FSTL3 binding, higher = more signal;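 note: score merges emission near 667 nm and signal to noise per printed spot across three slides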
Follistatin-related protein 3 (Homo sapiens), sequence (O95633 whole entry, looked up): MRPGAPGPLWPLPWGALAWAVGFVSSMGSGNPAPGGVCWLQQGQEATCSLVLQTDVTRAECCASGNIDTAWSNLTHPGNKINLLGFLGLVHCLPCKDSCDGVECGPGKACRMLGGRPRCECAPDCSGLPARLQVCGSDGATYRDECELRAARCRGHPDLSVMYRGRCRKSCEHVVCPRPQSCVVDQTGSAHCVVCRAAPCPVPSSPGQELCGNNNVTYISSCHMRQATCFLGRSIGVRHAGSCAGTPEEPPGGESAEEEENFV

[9] = molecular target: Dickkopf-related protein 1 (Homo sapiens) (UniProt O94907); test: small molecules binding DKK1 protein – biochemical, small-molecule microarray, 635 nm fluorescence scan, primary screen (AID 1106); conditions: higher = more signal;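 note: score merges emission near 667 nm with signal to noise over three replicate slides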
Dickkopf-related protein 1 (Homo sapiens), sequence (O94907 whole entry, looked up): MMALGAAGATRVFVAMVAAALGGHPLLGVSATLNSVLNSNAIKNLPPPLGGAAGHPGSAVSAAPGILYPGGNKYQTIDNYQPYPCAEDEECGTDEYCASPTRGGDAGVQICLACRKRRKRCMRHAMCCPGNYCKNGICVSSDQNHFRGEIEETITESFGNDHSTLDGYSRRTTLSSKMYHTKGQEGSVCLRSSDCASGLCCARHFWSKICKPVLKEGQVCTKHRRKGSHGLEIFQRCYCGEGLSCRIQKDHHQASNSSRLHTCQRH

[10] = system: Inhibin beta A chain (activin A); test: small molecules binding activin A – biochemical, small-molecule microarray, 635 nm fluorescence scan, primary screen (AID 1107); conditions: INHBA, higher = more signal;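 note: mouse activin A protein probed at 4.33 µg/mL on printed slides; score merges bound-protein fluorescence near 667 nm with spot signal-to-noise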
[11] = system: Human papillomavirus type 1a protein E7 (residues 44-93); test: small molecules binding HPV E7 44-93 – biochemical, small-molecule microarray, residues 44-93, 635 nm fluorescence, primary screen (AID 1108); conditions: fluorescence 635 nm, higher = more signal;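 note: E7 fragment applied at 1 µg/mL in TBST for 1 h at 4 C; score combines spot fluorescence with its signal to noise ratio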
[12] = hepatitis C replication reporter changes, two-sided – Huh7 cells, luciferase reporter, HCV replication inhibitor project, primary screen (AID 1109); conditions: Huh7 HCV replicon luciferase reporter, 48 h; higher = more signal;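 note: huh7 hepatoma cells harbouring a luciferase neomycin HCV replicon reporter; luciferase luminescence as measure of HCV replicon replication; test concentration not given here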
[13] = molecular target: Left-right determination factor 2 (Homo sapiens) (UniProt O00292); test: small molecules binding LEFTY2 protein – biochemical, small-molecule microarray, 635 nm fluorescence scan, primary screen (AID 1110); conditions: higher = more signal
Left-right determination factor 2 (Homo sapiens), sequence (O00292 whole entry, looked up): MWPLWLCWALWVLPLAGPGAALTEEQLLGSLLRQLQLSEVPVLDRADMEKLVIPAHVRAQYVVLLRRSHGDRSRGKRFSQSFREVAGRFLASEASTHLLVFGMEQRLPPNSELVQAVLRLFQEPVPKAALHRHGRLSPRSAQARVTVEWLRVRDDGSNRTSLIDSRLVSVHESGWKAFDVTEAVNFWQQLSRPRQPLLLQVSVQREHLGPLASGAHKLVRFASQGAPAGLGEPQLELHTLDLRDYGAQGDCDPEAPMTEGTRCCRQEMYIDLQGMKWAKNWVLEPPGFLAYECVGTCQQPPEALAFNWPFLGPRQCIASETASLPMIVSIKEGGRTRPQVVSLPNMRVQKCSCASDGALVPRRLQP

[14] = molecular target: Calmodulin-1 (Homo sapiens) (UniProt P0DP23); test: small molecules binding calmodulin-1 with EGTA – biochemical, small-molecule microarray, Cy5-labelled CALM1, profiling panel (AID 1111); conditions: Cy5-CALM1 binding fluorescence, higher = more signal;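 note: labelled calmodulin applied in Tris saline Tween buffer holding calcium plus EGTA and DTT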
[15] = molecular target: Calmodulin-1 (Homo sapiens) (UniProt P0DP23); test: small molecules binding Ca-loaded calmodulin-1 – biochemical, small-molecule microarray, Cy5-labelled CALM1, plus calcium, artefact control for SMM control-protein annotation, profiling panel (AID 1112); conditions: Cy5-CALM1 binding fluorescence, higher = more signal;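 note: score merges spot fluorescence with signal to noise from triplicate slides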
[16] = probe aWnt5a binding to arrayed compounds – biochemical, biotinylated probe, 635/667 nm fluorescence, primary screen (AID 1113); conditions: small-molecule microarray, higher = more signal;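 note: score merges 667 nm fluorescence intensity with signal-to-noise per printed feature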
[17] = probe aShh binding to arrayed compounds – biochemical, biotinylated probe, 635/667 nm fluorescence, primary screen (AID 1114); conditions: small-molecule microarray, higher = more signal;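 note: probe is biotin-labelled aShh protein from a stem cell growth factor screen; measures binding of labelled protein to compounds printed on the slide; score merges feature fluorescence at 667 nm with signal-to-noise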
[18] = probe aNog binding to arrayed compounds – biochemical, biotinylated probe, 635/667 nm fluorescence, primary screen (AID 1115); conditions: small-molecule microarray, higher = more signal;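 note: probe is biotinylated aNog protein used at 0.15 µg/mL for 1 h at 4 C; z-score combines 667 nm fluorescence of each spot with its signal to noise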
[19] = molecular target: Torsin-1A-interacting protein 1 (Homo sapiens) (UniProt Q5JTV8); test: compound microarray binding of lysate hLAP1 – cell lysate, small-molecule microarray, COS7 lysate, 635/667 nm fluorescence, primary screen (AID 1116); conditions: 635 nm fluorescence, higher = more signal
Torsin-1A-interacting protein 1 (Homo sapiens), sequence (Q5JTV8 whole entry, looked up): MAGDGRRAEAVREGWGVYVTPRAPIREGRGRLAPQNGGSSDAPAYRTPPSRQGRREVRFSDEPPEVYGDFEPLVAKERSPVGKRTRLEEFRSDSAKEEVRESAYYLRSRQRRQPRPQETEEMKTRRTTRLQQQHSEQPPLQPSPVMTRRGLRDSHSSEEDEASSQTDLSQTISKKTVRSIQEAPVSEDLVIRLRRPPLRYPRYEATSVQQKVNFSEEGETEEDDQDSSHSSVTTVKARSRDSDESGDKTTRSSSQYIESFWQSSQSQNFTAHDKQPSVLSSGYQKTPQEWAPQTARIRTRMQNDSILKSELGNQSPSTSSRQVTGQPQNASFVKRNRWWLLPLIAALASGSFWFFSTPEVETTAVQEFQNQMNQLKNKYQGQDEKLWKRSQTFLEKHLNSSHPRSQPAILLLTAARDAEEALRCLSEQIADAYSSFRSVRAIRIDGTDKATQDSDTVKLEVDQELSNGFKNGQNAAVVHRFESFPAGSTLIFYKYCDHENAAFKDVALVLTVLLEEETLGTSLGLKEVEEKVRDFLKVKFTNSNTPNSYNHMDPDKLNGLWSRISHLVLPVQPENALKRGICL

[20] = molecular target: Alpha-bungarotoxin (Bungarus multicinctus) (UniProt P60615); test: compounds binding labelled alpha-BTX control protein – biochemical, small-molecule microarray, Alexa647 label, 635/667 nm fluorescence, artefact control for SMM control protein annotation, profiling panel (AID 1117); conditions: alpha-BTX-A647 binding fluorescence, higher = more signal
Alpha-bungarotoxin (Bungarus multicinctus), sequence (P60615 whole entry, looked up): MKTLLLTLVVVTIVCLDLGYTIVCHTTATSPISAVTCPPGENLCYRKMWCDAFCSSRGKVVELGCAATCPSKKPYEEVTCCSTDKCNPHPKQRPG

SMILES: CCCN1C(=O)[C@@]2(CCS(=O)(=O)c3ccccc3)N=C(c3ccc(OCCCO)cc3)O[C@H]2c2ccccc21
- composite z-score [1]: 0.915
- composite z-score [2]: 0.164
- composite z-score [3]: 0.827
- z-score [4]: 0.597 (inactive)
- composite z-score [5]: 0.736
- composite z-score [6]: 1.31
- composite z-score [7]: 0.279
- composite z-score [8]: 0.998
- composite z-score [9]: 0.503
- composite z-score [10]: 0.96
- composite z-score [11]: 1.45
- z-score [12]: -2.08
- composite z-score [13]: 0.224
- composite z-score [14]: 0.248
- composite z-score [15]: -0.598
- composite z-score [16]: -0.0721
- composite z-score [17]: -0.0234
- composite z-score [18]: -0.269
- composite z-score [19]: 0.307
- composite z-score [20]: 1.01

SMILES: C=C(C(=O)CC[C@H](OC(=O)c1ccccc1-c1ccccc1C(=O)O)c1ccc(CO)o1)C(C)C
- composite z-score [1]: 0.75
- composite z-score [2]: -0.209
- composite z-score [3]: -0.558
- z-score [4]: -0.107 (inactive)
- composite z-score [5]: 1.45
- composite z-score [6]: 0.914
- composite z-score [7]: -0.0997
- composite z-score [8]: 0.858
- composite z-score [9]: 0.568
- composite z-score [10]: 0.664
- composite z-score [11]: 1.24
- z-score [12]: -1.3
- composite z-score [13]: 0.408
- composite z-score [14]: 0.506
- composite z-score [15]: -0.698
- composite z-score [16]: 0.0214
- composite z-score [17]: -0.276
- composite z-score [18]: 0.265
- composite z-score [19]: 0.875
- composite z-score [20]: 0.905

SMILES: CO[C@H]1O[C@H](CO)[C@@H](OC(=O)CCc2ccccc2)[C@@H]2OC(=O)[C@H](Cc3cccc(Br)c3)C/C=C/C[C@@H](Cc3cccc(Br)c3)C(=O)O[C@@H]12
- composite z-score [1]: 1.6
- composite z-score [2]: 0.385
- composite z-score [3]: 0.874
- z-score [4]: -2.19 (inactive)
- composite z-score [5]: -0.487
- composite z-score [6]: -0.78
- composite z-score [7]: -1.49
- composite z-score [8]: -0.753
- composite z-score [9]: -0.402
- composite z-score [10]: 0.951
- composite z-score [11]: 0.234
- z-score [12]: -0.93
- composite z-score [13]: -0.798
- composite z-score [14]: -0.638
- composite z-score [15]: -0.282
- composite z-score [16]: -0.0819
- composite z-score [17]: 0.103
- composite z-score [18]: 0.146
- composite z-score [19]: -0.0066
- composite z-score [20]: 2.14

SMILES: CC(C)(C)OC(=O)CC[C@]1(C(=O)N2CCCCC2)N=C(c2ccc(OCCCO)cc2)O[C@H]1c1ccccc1
- composite z-score [1]: 1.73
- composite z-score [2]: 0.464
- composite z-score [3]: 0.56
- z-score [4]: -0.767 (inactive)
- composite z-score [5]: 1.2
- composite z-score [6]: 1.29
- composite z-score [7]: 0.494
- composite z-score [8]: 1.37
- composite z-score [9]: 0.691
- composite z-score [10]: 0.556
- composite z-score [11]: 1.37
- z-score [12]: -1.66
- composite z-score [13]: 0.538
- composite z-score [14]: 1.68
- composite z-score [15]: -0.0194
- composite z-score [16]: 0.0919
- composite z-score [17]: -0.138
- composite z-score [18]: 0.248
- composite z-score [19]: 1.89
- composite z-score [20]: 2.02

SMILES: O=C1OCC=C[C@H]2OC34C=CCN(Cc5ccccc5)C(=O)[C@H]3N(CCCCCO)C(=O)[C@@H]4[C@@H]12 (stereo not given in full)
- composite z-score [1]: 1.41
- composite z-score [2]: -0.212
- composite z-score [3]: 0.528
- z-score [4]: -1.45 (inactive)
- composite z-score [5]: -0.606
- composite z-score [6]: -0.447
- composite z-score [7]: -1.36
- composite z-score [8]: -0.647
- composite z-score [9]: -1.01
- composite z-score [10]: 0.18
- composite z-score [11]: -0.646
- z-score [12]: -0.615
- composite z-score [13]: -1.84
- composite z-score [14]: -0.398
- composite z-score [15]: 1.08
- composite z-score [16]: -0.169
- composite z-score [17]: -0.138
- composite z-score [18]: 0.161
- composite z-score [19]: -0.328
- composite z-score [20]: -1.52

Reference: PubChem BioAssay
